Results filed as inconclusive are left out. Activity calls are given as the source filed them. Unless noted, the call rests on the fitted dose curve; in most records, active means well fitted curve in the direction sought with a large enough effect in the repeat runs; inconclusive means weak or mixed curves; inactive means no such curve, though single readings can be large; an effect the other way counts as inactive or inconclusive.
Experiments:
[1] = qHTS assay for small molecule agonists of the p53 signaling pathway (AID 651631; calls by dose curve; further: nearly all actives have a fitted effect of over 15% in size)
Procedure, shortened: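 Stably transfected HCT-116 cells (beta-lactamase behind p53 response elements) get compounds after a 5 h settling period; 16 h later at 37 °C, FRET substrate is loaded and fluorescence read after 2 h.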

[2] = qHTS assay for small molecules that induce genotoxicity in human embryonic kidney cells expressing luciferase-tagged ATAD5 (AID 651632); further: nearly all actives have a fitted effect of over 15% in size
Procedure, shortened: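 Genotoxicity read-out via ATAD5-luciferase: HEK293T cells, 16 hr compound incubation at 37C, Amplite detection.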

[3] = qHTS assay for small molecule agonists of the p53 signaling pathway - cell viability (AID 651633; calls by dose curve;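 further: p53RE-bla HCT reporter cells with a stable beta-lactamase p53 reporter; nearly all actives have a fitted effect of over 30% in size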)
Procedure, shortened: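 Viability counter-read: CellTiter-Glo luminescence (30 min, room temperature) in the same p53RE-bla plates. These plates had been exposed to compounds for 16 h at 37 C.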

[4] = qHTS assay for small molecules that induce genotoxicity in human embryonic kidney cells expressing luciferase-tagged ATAD5 - cell viability (AID 651634; calls by dose curve; further: nearly all actives have a fitted effect of over 25% in size)
Procedure, shortened: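 Live-cell protease activity (CellTiter-Fluor, fluorescence) indicates viability. HEK293T cells with luciferase-tagged ATAD5; 15.5 hr compound treatment at 37C.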

[5] = qHTS assay for small molecule disruptors of the mitochondrial membrane potential - cell viability (AID 720634; calls by dose curve;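 further: human HepG2 liver cancer cells; nearly all actives have a fitted effect of over 20% in size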)
Procedure, shortened: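 Human hepatoma HepG2 cells were treated for 1 hr with test chemicals, then given m-MPI dye and CellTiter-Glo. Cell viability reflects luminescence proportional to cellular ATP.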

[6] = qHTS assay to test for compound auto fluorescence at 590 nm (red) in HepG2 cells (AID 720674)
Procedure, shortened: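 Red autofluorescence (Ex/Em 540/590 nm, Rose Bengal sodium equivalents) was measured in HepG2 cells, 2,000 per well in MEM plus 10% FBS, plated overnight at 37 C. Readings were taken 1 hr after adding 23 nL compound or DMSO, at 37 C and 5% CO2.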

[7] = qHTS assay to test for compound auto fluorescence at 535 nm (green) in HepG2 cells (AID 720675)
[8] = qHTS assay to test for compound auto fluorescence at 460 nm (blue) in HEK293 cells (AID 720678)
Procedure, shortened: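 HEK293 cells (2,000 per well, medium with 10% dialyzed FBS) attached for 4-5 hr at 37C, then received compound and stood overnight at 37C, 5% CO2. Blue fluorescence was read at Ex/Em 405/460 nm and expressed relative to triamterene.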

[9] = qHTS assay to test for compound auto fluorescence at 590 nm (red) in HEK293 cells (AID 720679)
Procedure, shortened: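 HEK293 cells (2,000/well, medium with 10% dialyzed FBS) attached for 4-5 hr at 37C, received 23 nL compound and were incubated overnight at 37C, 5% CO2. Red fluorescence was then read at 540/590nm Ex/Em, referenced to Rose Bengal sodium.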

[10] = qHTS assay to test for compound auto fluorescence at 535 nm (green) in HEK293 cells (AID 720680)
[11] = qHTS assay to test for compound auto fluorescence at 460 nm (blue) in HEK293 cell free culture (AID 720681)
Procedure, shortened: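 Blue fluorescence (Ex 405/Em 460 nm, triamterene-equivalent) was read immediately after pin transfer of compound or DMSO into medium (DMEM, 10% FBS) without cells.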

[12] = qHTS assay to test for compound auto fluorescence at 535 nm (green) in HEK293 cell free culture (AID 720682)
Procedure, shortened: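 Using fluorescein as calibrant, autofluorescence was quantified at 485/535 nm in cell-free DMEM containing 10% FBS after pintool addition of compound or vehicle.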

[13] = qHTS assay to test for compound auto fluorescence at 590 nm (red) in HEK293 cell free culture (AID 720683)
Procedure, shortened: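 Red-channel autofluorescence of compounds in culture medium (DMEM, 10% FBS), no cells, measured at 540/590 nm. Rose Bengal sodium is the reference fluorophore for equivalence.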

[14] = qHTS assay to test for compound auto fluorescence at 535 nm (green) in HepG2 cell free culture (AID 720686)
[15] = qHTS assay to test for compound auto fluorescence at 460 nm (blue) in HepG2 cells (AID 720687)
Procedure, shortened: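 Blue-channel autofluorescence (Ex/Em 405/460 nm, triamterene-equivalent) was measured after 1 hr compound exposure at 37 C, 5% CO2. Cells were HepG2, plated overnight at 37 C in MEM plus 10% FBS.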

[16] = target: Glucocorticoid receptor (Homo sapiens) (UniProt P04150); assay: qHTS assay to identify small molecule agonists of the glucocorticoid receptor (GR) signaling pathway (AID 720691; active means well fitted activation curve with a large enough effect in the signal ratio in the repeat runs, not every such curve was filed as active; the % refers to the signal ratio); details: GR-bla HeLa, beta-lactamase reporter ratio, 18 h; activation: at 62.4 µM (top of the series)
Procedure, shortened: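 Beta-lactamase reporter activity, read as fluorescence intensity, was measured in GR-bla HeLa cells exposed to compounds for 18 h at 37 C and then loaded with LiveBLAzer B/G FRET substrate for 2 h at room temperature.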

[17] = target: Glucocorticoid receptor (Homo sapiens) (UniProt P04150); assay: qHTS assay to identify small molecule antagonists of the glucocorticoid receptor (GR) signaling pathway (AID 720692; active means well fitted inhibition curve with a large enough effect in the signal ratio in the repeat runs, not every such curve was filed as active; the % refers to the signal ratio)
Procedure, shortened: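 Fluorescence from cleaved LiveBLAzer B/G FRET substrate reports GRE-driven beta-lactamase in HeLa cells; compounds are tested against 5 nM dexamethasone (final) over 18 h at 37 C, substrate incubation 2 h at room temperature.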

[18] = qHTS assay to test for compound auto fluorescence at 590 nm (red) in HepG2 cell free culture (AID 720684)
Procedure, shortened: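 Steps: dispense MEM/10% FBS medium, no cells; pin compound or DMSO vehicle; read red channel, Ex/Em 540/590 nm. Output given as Rose Bengal sodium equivalents.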

[19] = qHTS assay to test for compound auto fluorescence at 460 nm (blue) in HepG2 cell free culture (AID 720685)
Procedure, shortened: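 Compound (23 nL) or DMSO pinned into cell-free MEM with 10% FBS; blue fluorescence read at 405/460 nm excitation/emission, expressed as auto-fluorescence equivalency to triamterene.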

Measured: Potency

Sequence of Glucocorticoid receptor (Homo sapiens) (P04150 whole entry, looked up): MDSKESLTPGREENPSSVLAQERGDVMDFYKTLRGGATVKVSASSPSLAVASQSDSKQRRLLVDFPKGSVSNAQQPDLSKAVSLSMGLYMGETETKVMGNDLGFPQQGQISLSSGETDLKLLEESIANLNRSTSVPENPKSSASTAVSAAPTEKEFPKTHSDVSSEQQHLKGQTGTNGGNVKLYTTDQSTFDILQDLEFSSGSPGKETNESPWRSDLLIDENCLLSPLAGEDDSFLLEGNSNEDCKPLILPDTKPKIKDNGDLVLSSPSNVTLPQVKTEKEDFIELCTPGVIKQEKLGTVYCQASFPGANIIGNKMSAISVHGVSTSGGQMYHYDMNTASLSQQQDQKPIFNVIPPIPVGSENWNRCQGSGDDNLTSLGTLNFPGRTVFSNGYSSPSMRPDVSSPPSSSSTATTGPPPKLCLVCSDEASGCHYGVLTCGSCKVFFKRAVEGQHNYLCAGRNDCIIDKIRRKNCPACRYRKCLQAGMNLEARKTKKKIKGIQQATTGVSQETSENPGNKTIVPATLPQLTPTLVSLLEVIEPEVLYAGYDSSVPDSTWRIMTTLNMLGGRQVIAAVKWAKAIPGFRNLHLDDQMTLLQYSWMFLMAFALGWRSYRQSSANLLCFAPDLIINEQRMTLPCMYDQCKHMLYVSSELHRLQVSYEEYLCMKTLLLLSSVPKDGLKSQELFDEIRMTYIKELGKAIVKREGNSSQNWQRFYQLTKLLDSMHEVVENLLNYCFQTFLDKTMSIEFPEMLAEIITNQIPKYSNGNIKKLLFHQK

CC(=O)Oc1cccc(C(=O)O)c1OC(C)=O
inactive: [1] | [2] | [3] | [4] | [5] | [6] | [7] | [8] | [9] | [10] | [11] | [12] | [13] | [14] | [15] | [16] | [17]

O=C(O[C@H]1CN2CCC1CC2)N1CCc2ccccc2[C@@H]1c1ccccc1
inactive: [1] | [2] | [3] | [4] | [5] | [6] | [7] | [8] | [9] | [10] | [11] | [12] | [13] | [18] | [19] | [14] | [15] | [16] | [17]

Cc1nnc(C(C)C)n1C1C[C@H]2CC[C@@H](C1)N2CC[C@H](NC(=O)C1CCC(F)(F)CC1)c1ccccc1 (some centres not stated)
inactive: [1] | [2] | [3] | [4] | [5] | [6] | [7] | [8] | [9] | [10] | [11] | [12] | [13] | [18] | [14] | [15]

NCc1ccccc1CC(=O)N[C@@H]1C(=O)N2C(C(=O)O)=C(CSc3nnnn3CC(=O)O)CS[C@H]12
inactive: [1] | [2] | [3] | [4] | [5] | [6] | [7] | [8] | [10] | [11] | [12] | [13] | [18] | [19] | [14] | [15] | [16] | [17]

CCN(CC)CCOC(=O)c1cccnc1
inactive: [1] | [2] | [3] | [4] | [5] | [6] | [7] | [8] | [9] | [10] | [11] | [12] | [13] | [18] | [19] | [14] | [16]

CC1(O)CCC(C(C)(C)O)CC1 (configuration not stated)
inactive: [1] | [2] | [3] | [4] | [5] | [6] | [7] | [8] | [9] | [10] | [11] | [12] | [13] | [18] | [19] | [14] | [16]

O=S(=O)(O)Oc1ccc(C(c2ccc(OS(=O)(=O)O)cc2)c2ccccn2)cc1
inactive: [1] | [2] | [3] | [4] | [5] | [6] | [7] | [8] | [9] | [10] | [11] | [12] | [13] | [18] | [14] | [15] | [16] | [17]

CC(C)[C@H](N)C(=O)OCC(CO)OCn1cnc2c(=O)[nH]c(N)nc21 (some centres not stated)
inactive: [1] | [2] | [3] | [4] | [5] | [6] | [7] | [8] | [9] | [10] | [11] | [12] | [13] | [19] | [14] | [15] | [16] | [17]

Cc1cccc(Nc2ncccc2C(=O)O)c1C
inactive: [1] | [2] | [3] | [4] | [5] | [6] | [7] | [8] | [9] | [10] | [11] | [12] | [13] | [19] | [14] | [15]

CS(=O)(=O)Nc1cc2occ(NC=O)c(=O)c2cc1Oc1ccccc1
inactive: [1] | [2] | [3] | [4] | [5] | [7] | [8] | [9] | [10] | [11] | [12] | [13] | [18] | [19] | [14] | [15]

Cc1nc(NS(=O)(=O)c2ccc(N)cc2)nc(C)c1Br
inactive: [1] | [2] | [3] | [4] | [5] | [6] | [7] | [8] | [9] | [10] | [11] | [12] | [13] | [18] | [19] | [14] | [15] | [16] | [17]

COc1cc2[nH]c(C)c(CCN3CCN(c4ccccc4)CC3)c2cc1OC
inactive: [1] | [2] | [3] | [4] | [5] | [6] | [7] | [9] | [10] | [11] | [12] | [13] | [18] | [19] | [14] | [15] | [16] | [17]

NC(=O)OCC(O)COc1ccc(Cl)cc1 (configuration not stated)
inactive: [1] | [2] | [3] | [4] | [5] | [6] | [7] | [8] | [9] | [10] | [11] | [12] | [13] | [18] | [19] | [14] | [15] | [16] | [17]

CO[C@@H]1[C@@H](O[C@@H]2O[C@H](C)[C@@H](O[C@H]3C[C@@](C)(O)[C@@H](O)[C@H](C)O3)[C@H](N(C)C)[C@H]2O)[C@@H](CC=O)C[C@@H](C)[C@@H](O[C@@H]2CC[C@H](N(C)C)[C@@H](C)O2)/C=C/C=C/C[C@@H](C)OC(=O)C[C@H]1O
inactive: [1] | [2] | [3] | [4] | [5] | [6] | [7] | [8] | [9] | [10] | [11] | [12] | [13] | [18] | [19] | [14] | [15] | [16] | [17]

Reference: PubChem BioAssay (Tox21)
